Laboratory results as given in PubChem BioAssay AID504444 (National Center for Advancing Translational Sciences (NCATS), 2011).
Out of some 360,000 compounds screened, about 7,500 (2.1%) were called active. Entries that show only a call come without a potency. Not shown: some 20% with an inconclusive outcome. For the sample, actives were picked, then their nearest neighbours and some compounds at random. A number with no mark means an inactive call. The call rests on the fitted dose curve; in most records, active means well fitted inhibition curve with a large enough effect; inconclusive means small, poorly fitted or top-dose-only effect, or effect the other way; inactive means flat fitted curve, though single readings scatter.

Experiment: Nrf2 qHTS screen for inhibitors; further: nearly all actives have a fitted effect of over 60% in size
Conditions: A549 ARE-Fluc reporter, luciferase luminescence, 18-24 h; series mostly up to 46 µM
From the text: NIH Molecular Libraries Probe Production Network [MLPCN]
NIH Chemical Genomics Center [NCGC]
Assay Provider: Shyam Biswal, Johns Hopkins University
Nrf2 is a transcription factor that maintains cellular redox homoestasis and protects cells from xenobiotics. Nrf2 binds to the antioxidant response element (ARE) to induce gene expression of a broad spectrum of genes that encode for antioxidants. […] Finding a small molecule that act as an inhibitor of Nrf2 function would represent a novel therapeutic target that could lead to improvement in survival of patients undergoing chemo- and/or radio- therapy.
This is the Nrf2 activity measured in the luminescent read.
1. Shibata, T., et al., Genetic Alteration of Keap1 Confers Constitutive Nrf2 Activation and Resistance to Chemotherapy in Gallbladder Cancer. Gastroenterology, 2008.
2. Sjoblom, T., et al., The consensus coding sequences of human breast and colorectal cancers. Science, 2006. 314(5797): p. 268-74.
NCGC Assay Protocol Summary:
A concentration-response assay was performed with A549 ARE_Fluc cells which are suspended in 5% FBS OPTI-MEM. Five uL were dispensed into 1536-well white TC-treated plate using the Kalypsys dispenser to achieve a density of 5000 cells/well in all columns except column 1. The plate is incubated at 37deg C at 5% CO2 for 2 hours before 23 nL of compounds are added with the Kalypsys pin tool equipped with a 1,536-pin array containing 10-nL slotted pins (FP1S10, 0.457-mm diameter, 50.8 mm long; V&P Scientific). The control compounds Budesonide and Staurosporine are both added at a concentration of 2mM and Budesonide is also added as a 1:10 titration, starting at 200uM, to achieve dose-response. After an 18-24 hour incubation at 37deg C at 5% CO2, 5ul of medium is added to column 1. Afterwards 1ul of 5x of CellTiter-Fluor (Promega) is added to every well. The plate is then incubated at 37deg C at 5% CO2 for 30 minutes before they are read on the ViewLux (Perkin Elmer) for a fluorescent read Ex=405(10)/Em=525(10) for a 3 second exposure, 2x binning, and high gain. Then 3 uL of 3x BugLite is dispensed into all wells and the plate is incubated at ambient room temperature for 15 minutes. Afterwards another ViewLux read is performed using the clear filter to get a luminescent read with the settings of 40 second exposure, 2x binning, and high gain. Cytotoxicity is assessed through the first fluorescent read and then biochemical activity against Nrf2 is measured in the luminescent read.
Potency means the concentration at half of the fitted maximal effect.

Row | SMILES | Potency | activity change, negative = inhibition
1 | COc1ccc(OC)c(NC(=O)CN2CCCN(Cc3cc(C)ccc3C)S2(=O)=O)c1 | inactive | –
2 | CCCCN(C(=O)c1cccc(N2C(=O)c3ccccc3C2=O)c1)c1c(N)n(CCCC)c(=O)[nH]c1=O | inactive | –
3 | COc1ccc(C(=O)N(Cc2ccccc2)Cc2ccc(OC)c(COc3ccc(NC(C)=O)cc3)c2)c(O)c1 | inactive | –
4 | COc1cc2c(-c3ccc4c(c3)OCO4)c(-c3ccsc3)oc(=O)c2cc1OC | inactive | –
5 | O=C(C1CCCN(S(=O)(=O)c2cccc3nonc23)C1)N1CCN(c2ccccc2F)CC1 (stereo unspecified) | inactive | –
6 | Cc1cc(C)cc(NC(=O)CSc2oc(-c3ccccc3)nc2S(=O)(=O)c2ccc(Cl)cc2)c1 | – | 4.62% [at 9.27 µM]
7 | CCOc1cc(N2CCOCC2)c(OCC)cc1NC(=O)COc1cccc2cccnc12 | 20.6 µM (active) | –
8 | O=C(C1CCN(S(=O)(=O)c2cccs2)CC1)N1CCCCCC1 | inactive | –
9 | Cc1nc2ccccc2c(C(=O)O)c1-c1ccccn1 | inactive | –
10 | COc1cc(OC)cc(-c2c(C#Cc3ccsc3)c3cc(-c4ccc(OC)cc4F)ccc3n2C)c1 | inactive | –
11 | COCCNC(=O)CSc1nc(-c2ccccc2)[nH]c1-c1ccc(C)cc1 | inactive | –
12 | O=C(NCC1CCCO1)c1ccc(S(=O)(=O)Nc2ccc(F)cc2)cc1 (stereo unspecified) | inactive | –
13 | COc1cccc(C=CC(=O)C=CC=Cc2ccccc2)c1 | inactive | –
14 | COc1ccc2[nH]c(C(=O)N3CCN(C)CC3)c(C)c2c1 | inactive | –
15 | C=CCn1c(SCc2cccc(F)c2)nc2cc(C(=O)N3CCC(C(N)=O)CC3)ccc2c1=O | inactive | –
16 | Cc1nn(Cc2ccc(F)cc2)c(C)c1NC(=O)c1noc2c1CCc1ccccc1-2 | 20.6 µM (active) | –
17 | COc1cccc(-c2nc(CS(=O)(=O)CC(=O)NCCc3ccc(OC)c(OC)c3)c(C)o2)c1 | inactive | –
18 | COc1ccc(CNC(=O)CCc2c(C)nn(-c3ccc(N4CCCC4)nn3)c2C)cc1 | inactive | –
19 | CCC(C(=O)Nc1cc(OC)ccc1OC)n1c(=O)c(C(F)(F)F)nc2ccccc21 (stereo unspecified) | inactive | –
20 | COc1ccc(N2CCN(S(=O)(=O)c3ccc4c(c3)CC(=O)N4)CC2)cc1 | inactive | –
21 | O=c1n(Cc2cccc(C(F)(F)F)c2)c2ccccc2c2nc(-c3ccccc3)nn12 | inactive | –
22 | CCC(CC)COC(=O)C1=C(C)NC(=O)NC1c1ccc([N+](=O)[O-])cc1 (stereo unspecified) | 25.9 µM (active) | –
23 | CCCSc1ccc([C@H]2N[C@@](Cc3ccccc3)(C(=O)OC)[C@H]3C(=O)N(C)C(=O)[C@@H]23)cc1 | inactive | –

Row | SMILES | Potency | activity change, negative = inhibition
24 | Cc1ccc(-n2c(=O)c3cccnc3n2CC(=O)Nc2ccccc2C(F)(F)F)cc1C | inactive | –
25 | COc1ccc(-c2nc(CN3CCC(C(=O)NCCN(CC(C)C)CC(C)C)CC3)c(C)o2)cc1OC | inactive | –
26 | COc1ccccc1NC(=O)c1oc2ccccc2c1NC(=O)C(C)C | inactive | –
27 | Cc1cc(C)n(-c2c(F)c(F)c(COC(=O)c3ccccc3)c(F)c2F)n1 | inactive | –
28 | COc1ccc(-c2ccc3ncnc(NCc4cccs4)c3c2)cc1OC | inactive | –
29 | COc1ccc(CNC(=O)C[C@H]2C[C@H](C(=O)N3CCOCC3)[C@@]3(CCC4CCCC4)c4[nH]c5ccc(Cl)cc5c4CCN3C2=O)cc1OC | 13 µM (active) | –
30 | CC(C)(C)c1cc(C(=O)N/N=C/c2ccc([N+](=O)[O-])s2)n[nH]1 | 20.6 µM (active) | –
31 | CCOC(=O)c1ccc(NC(=O)c2nc[nH]c2C(=O)N[C@@H](CCCCNC(=O)OC(C)(C)C)C(=O)OC(C)(C)C)cc1 | 23.1 µM (active) | –
32 | O=S(=O)(c1ccc(SCc2ccc(Br)cc2)nc1)N1CCOCC1 | inactive | –
33 | CC(C)Cn1c(N)c(C(=O)COC(=O)C2CCCN2C(=O)c2cccs2)c(=O)n(C)c1=O (stereo unspecified) | inactive | –
34 | CCOC(=O)C/C(C)=N\Nc1ccc([N+](=O)[O-])cc1[N+](=O)[O-] | inactive | –
35 | Cc1ccc(NC(=O)NC2CCCCC2)cc1S(=O)(=O)N1CCOCC1 | inactive | –
36 | CCc1ccccc1OCC(=O)Nc1ccc(C)c(S(=O)(=O)N2CCCCCC2)c1 | 25.9 µM (active) | –
37 | CCCOc1ccc(C(=O)Nc2ccc3oc(-c4cccc(Cl)c4Cl)nc3c2)cc1 | 5.8 µM (active) | –
38 | Cc1cc(Br)ccc1NC(=O)c1cnc(N2CCN(c3ccccn3)CC2)c2ccccc12 | 11.6 µM (active) | –
39 | Cc1ccc(CN2CCC(CNC(=O)c3cnn(-c4ccc(C)cc4)c3C3CCN(C(=O)OC(C)(C)C)CC3)CC2)cc1 | inactive | –
40 | O=C1N(Cc2ccccc2)c2ccc(Cl)cc2C1(O)c1c[nH]c2ccccc12 (stereo unspecified) | inactive | –
41 | CN(C)S(=O)(=O)c1ccc(C(=O)NCC(C)(C)N2CCOCC2)cc1 | inactive | –
42 | COc1cccc(CNC(=O)CN2C(=O)NC(Cc3ccccc3)(c3ccccc3)C2=O)c1 (stereo unspecified) | inactive | –
43 | Cc1cc(Cl)ccc1OCC(=O)N(Cc1ccc(N(C)C)cc1)C1CCS(=O)(=O)C1 (stereo unspecified) | inactive | –
44 | C=CCNC(=O)c1cc2nc(C3CC3)cc(C(F)F)n2n1 | inactive | –
45 | Clc1ccc(CSc2nncn3c2cc2occc23)cc1 | inactive | –
46 | CC/C(=C\c1ccc(Cl)cc1)c1ccncc1 | inactive | –
